About 25 (0.007%) of roughly 380,000 compounds were called active. The call rests on the fitted dose curve; in most records, active means well fitted activation curve with a large enough effect; inconclusive means small, poorly fitted or top-dose-only effect; inactive means no such curve, though single readings can be large or run the other way. Only a sample is shown.
The compounds below were run against Glucagon-like peptide 1 receptor (Homo sapiens) (UniProt P43220) (assay: qHTS of GLP-1 Receptor Agonists). Details: HEK293 GLP-1R CRE-luciferase, luminescence, 4-6 h, cells express a hypersensitive GLP-1R form; series mostly up to 45.6 µM.
Chain of Glucagon-like peptide 1 receptor (Homo sapiens) (P43220 whole entry, looked up): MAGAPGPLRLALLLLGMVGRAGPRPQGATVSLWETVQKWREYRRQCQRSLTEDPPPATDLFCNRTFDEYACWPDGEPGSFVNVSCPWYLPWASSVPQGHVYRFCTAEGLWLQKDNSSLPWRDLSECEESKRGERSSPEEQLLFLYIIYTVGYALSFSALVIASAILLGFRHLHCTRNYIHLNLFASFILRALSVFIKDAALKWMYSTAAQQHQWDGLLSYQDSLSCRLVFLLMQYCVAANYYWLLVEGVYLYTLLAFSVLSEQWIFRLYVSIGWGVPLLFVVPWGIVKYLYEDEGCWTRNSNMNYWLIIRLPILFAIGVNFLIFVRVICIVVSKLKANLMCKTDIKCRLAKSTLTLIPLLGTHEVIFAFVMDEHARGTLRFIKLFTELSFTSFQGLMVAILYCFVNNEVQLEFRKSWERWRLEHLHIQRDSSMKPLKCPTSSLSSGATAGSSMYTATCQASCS
Source text: The overall goal of this project was to develop a novel assay for discovering small molecule ligands for class B1 G protein-coupled receptors (GPCRs). Very few agonists (or inverse agonists) with generally weak activity for this entire group of physiologically important receptors are known to date. To establish proof-of-principle that this critical bottleneck can be overcome with a suitable screening approach, our studies focused on the class B1 receptor for glucagon-like peptide-1 (GLP-1R), a potential therapeutic target for diabetes and neurodegenerative disease.
The assay was developed in a "mix and measure" format using a cell-based functional readout. Toward this goal, stably transfected HEK293 cell clones were established that co-express (i) a cAMP-responsive luciferase reporter gene, and (ii) GLP-1Rs that upon ligand interaction either stimulate (agonists) or inhibit (inverse agonists) luciferase activity. In different cell lines to be used for screening, expressed GLP-1Rs are specifically optimized for high sensitivity detection of either weak agonists (hypersensitive receptor) or inverse agonists (constitutively active receptor mutant). In addition, control cell lines were developed that express either the cAMP-responsive reporter gene without recombinant GLP-1Rs (enabling initial exclusion of GLP-1R independent effects of candidate probes), or the reporter gene together with wild type GLP-1Rs (for confirmation of probe activity at this receptor), or the reporter gene in combination with the constitutively active orphan receptor GPR119 (enabling initial exclusion of GLP-1R independent inhibitory effects of candidate inverse agonists).
To that end, this assay was optimized for 1536-well format and screened against the MLSMR.
NIH Molecular Libraries Probe Production Network [MLPCN]
NIH Chemical Genomics Center [NCGC]
PI Name: Martin Beinborn, Tufts Medical Center
In a white solid 1536-well plate, 6 uL of cells are dispensed in DMEM without phenol red, 10% Nu serum, and 1% pen-strep medium. The plates are then incubated for 12 hours at 37 deg C at 5% CO2 before 23 nL of compounds are added. After a 4-6 hr incubation at37 deg C and 5% CO2, 3 uL of detection reagent are added and after a 12 min incubation at RT, a luminescent read is obtained on the ViewLux.
For COC(=O)[C@@H]1CC2=CC(=O)CC[C@]2(C)[C@@]23O[C@@H]2C[C@@]2(C)[C@@H](CC[C@@]24CCC(=O)O4)[C@H]13, the outcome was “inactive”. OCC(CO)NC1C[C@](O)(CO)[C@@H](O)[C@H](O)[C@H]1O (stereo partly specified) was tested, and the outcome was “inactive”. For Cc1ccccc1NC(=O)Cn1c(=O)n(Cc2ccco2)c(=O)c2ccc(C(=O)NC3CCCC3)cc21, the outcome was “inactive”. CC(=O)O[C@]1(C(C)=O)CC[C@@H]2[C@@H]3C=C(C)C4=CC(=O)CC[C@@]4(C)[C@H]3CC[C@]21C was tested, and the outcome was “inactive”. With C[C@]12CC[C@@H]3c4ccc(O)cc4C[C@@H](CCCCCCCCCS(=O)CCCC(F)(F)C(F)(F)F)C3[C@@H]1CC[C@@H]2O (stereo partly specified) the outcome was “inactive”. For Cc1nn(-c2ccc(F)cc2)c(-n2cccc2)c1C(=O)N1CCN(c2ccccc2)CC1, the outcome was “inactive”. O=C(CCCCn1c(=O)c2ccccc2n(CC(=O)Nc2cccc(C(F)(F)F)c2)c1=O)NCc1ccc2c(c1)OCO2 was tested, and the outcome was “inactive”. COc1cccc(NC(=O)CSc2cc(=O)n(C)c3ccc(Cl)cc23)c1 was tested, and the outcome was “inactive”. For CCc1ccccc1NS(=O)(=O)c1ccc2nc(-c3ccccc3)[nH]c2c1, the outcome was “inactive”. For Cc1ccc(C)c(N2CCN(C(=O)CCc3c(C)nc4c(c3C)c(=O)n(C)c(=O)n4C)CC2)c1, the outcome was “inactive”. In the case of O=C(Nc1cccc(C(F)(F)F)c1)c1cc(Br)cc(Br)c1O, the outcome was “inactive”. For CCOC(=O)c1ccc(N2C(=O)c3n[nH]c(C)c3C2c2ccc(O)c(OC)c2)cc1 (stereo unspecified), the outcome was “inactive”. In the case of CCc1ccc(NC(=O)CN2CCSc3ccc(S(=O)(=O)N4CCCC4)cc32)cc1, the outcome was “inactive”. For C=C1C(=CC=C2CCC[C@]3(C)[C@@H]([C@H](C)C=C[C@H](C)C(C)C)CC[C@@H]23)C[C@@H](O)C[C@@H]1O, the outcome was “inactive”. For CCOc1ccc(NC(=O)Cn2cc(C(=O)c3ccc(C)cc3)c(=O)c3cc4c(cc32)OCCO4)cc1, the outcome was “inactive”. CCOC(=O)c1oc2ccc(S(=O)(=O)n3nc(-c4ccccc4OC)cc3N)cc2c1C was tested, and the outcome was “inactive”. With COc1ccc(S(=O)(=O)n2nc(C)c(S(=O)(=O)N3CCCCCC3)c2C)cc1 the outcome was “inactive”. CCN(C(=O)c1sc2cc(OC)ccc2c1Cl)c1ccccc1 was tested, and the outcome was “inactive”. For CN(C)c1ccc(NC(=O)CSc2nc(-c3ccco3)cc(C(F)(F)F)n2)cc1, the outcome was “inactive”. CCCCC(=O)OCC(=O)[C@H]1[C@H](C)C[C@@H]2[C@@H]3C[C@@H](F)C4=CC(=O)C=C[C@]4(C)[C@@]3(F)[C@@H](O)C[C@@]21C was tested, and the outcome was “inactive”. With COc1ccc(NC(=O)Cn2c(=O)cc(C)c3c(C)nn(-c4cccc(Cl)c4C)c32)cc1OC the outcome was “inactive”. With CCCCCCCCCc1ccc(OCCOCCOCCOCCOCCOCCOCCOCCOCCO)cc1 the outcome was “inactive”. For COc1cc(CNCCSc2nnnn2C)ccc1OCc1c(F)cccc1Cl, the outcome was “inactive”. Cc1cccc(N2CCN(C(=O)c3cc4c(=O)oc5ccccc5c4s3)CC2C)c1 (stereo unspecified) was tested, and the outcome was “inactive”. For CC(C)(O/N=C(\C(=O)N[C@@H]1C(=O)N2C(C(=O)[O-])=C(C[n+]3ccccc3)CS[C@@H]12)c1csc(N)n1)C(=O)O, the outcome was “inactive”. COc1ccccc1NC(=O)C1=C(C)Nc2ncnn2C1c1sccc1C (stereo unspecified) was tested, and the outcome was “inactive”. CCC(CCC(C)C1CCC2C3CC=C4CC(O)CC[C@@]4(C)C3CC[C@@]12C)C(C)C (stereo partly specified) was tested, and the outcome was “inactive”. In the case of Cc1sc2ncn(CC(=O)N3CCN(c4ccc(F)cc4)CC3)c(=O)c2c1S(=O)(=O)N1CCN(c2ncccn2)CC1, the outcome was “inactive”. In the case of Cc1cccc(NC(=O)Cn2c(C(F)(F)F)nc3ccccc32)c1C, the outcome was “inactive”. COc1cc(OC)cc(C(=O)Nc2ccc3nc(Nc4cccc(C(F)(F)F)c4)cc(C)c3c2)c1 was tested, and the outcome was “inactive”. CC(=O)Oc1ccccc1C(=O)Nc1ncc([N+](=O)[O-])s1 was tested, and the outcome was “inactive”. For COc1ccccc1CNC(=O)CCn1c(=O)c2ccccc2n(CC(=O)Nc2ccc(Br)cc2F)c1=O, the outcome was “inactive”. With Cc1ccc(N2CCN(C(=O)CCc3c(C)nc4c(c3C)c(=O)n(C)c(=O)n4C)CC2)c(C)c1 the outcome was “inactive”. C/C=C1\C2C=C(C)CC1(N)c1ccc(=O)[nH]c1C2 (stereo unspecified) was tested, and the outcome was “inactive”. For CC(=O)NC(=O)c1ccccc1O, the outcome was “inactive”. In the case of CCCOc1ccc(-c2cccc(NS(=O)(=O)c3ccccc3)c2)nn1, the outcome was “inactive”. Cc1ccc(S(=O)(=O)NC(=O)NN2C[C@H]3CCC[C@@H]3C2)cc1 was tested, and the outcome was “inactive”. COc1ccc(-c2c(C)nn3c(N4CCC(C(=O)NCCC(C)C)CC4)cc(C)nc23)cc1OC was tested, and the outcome was “inactive”. With CN(C)CCCSc1ccccc1NC(=O)/C=C/c1ccccc1 the outcome was “inactive”. In the case of CCOC(=O)c1c(NC(=O)c2ccc(S(=O)(=O)N3CCCC(C)C3)cc2)sc2c1CCN(C(C)C)C2 (stereo unspecified), the outcome was “inactive”. In the case of C[N+](C)(CCOc1ccccc1)Cc1cccs1 (tested in a mixture with another compound), the outcome was “inactive”. In the case of CCOc1ccccc1NC(=O)C1=C(C)Nc2ncnn2C1c1ccc(NC(C)=O)cc1 (stereo unspecified), the outcome was “inactive”. For COc1cccc(CNCCSc2nnnn2C)c1OCc1ccccc1Cl, the outcome was “inactive”. With CCc1ccc(C(=O)CC2(O)C(=O)N(CCc3ccccc3)c3ccc(Br)cc32)cc1 (stereo unspecified) the outcome was “inactive”. With COc1ccccc1CNC(=O)CCn1c(=O)c2ccccc2n(CC(=O)Nc2cccc(Cl)c2)c1=O the outcome was “inactive”. In the case of COc1ccc(CCNc2nc(-c3ccc(F)cc3)cc(C(F)(F)F)n2)cc1OC, the outcome was “inactive”. For CCc1ccc(Sc2cc(C(=O)NCCCOC(C)C)c3ccccc3n2)cc1, the outcome was “inactive”. For O=C(CSc1ncc(CO)n1Cc1ccc(Cl)cc1)NCc1ccc(F)cc1, the outcome was “inactive”. In the case of COCCNC(=O)c1ccc2c(c1)N=C(C)c1cc(C)ccc1S2, the outcome was “inactive”. In the case of Oc1ccc(Cl)c2c1CCC2, the outcome was “inactive”. For COc1ccccc1-c1cc2nc(C)c(CCC(=O)O)c(C)n2n1, the outcome was “inactive”. In the case of O=C(CCS(=O)(=O)c1ccc2c(c1)NC(=O)CO2)Nc1cccc(C(F)(F)F)c1, the outcome was “inactive”. With CCCC[C@H]1C(=O)N(c2ccccc2)N(c2ccc(O)cc2)C1=O the outcome was “inactive”. In the case of COc1ccc(-n2c(C)nc3c(cnn3-c3ccc(F)cc3)c2=O)cc1, the outcome was “inactive”. With COc1ccc2cc(-c3nc(Cl)c4c5c(sc4n3)CC(C)CC5)c(=O)oc2c1 (stereo unspecified) the outcome was “inactive”. In the case of O=C(OCc1ccccc1)c1ccc(O)cc1, the outcome was “inactive”. For Cc1ccccc1C(=O)Nc1cc(C)c(O)c(-c2nc3ccccc3o2)c1, the outcome was “inactive”. O=C1c2c(O)cccc2[C@@H]([C@@H]2O[C@H](CO)[C@@H](O)[C@H](O)[C@H]2O)c2cc(CO)cc(O)c21 was tested, and the outcome was “inactive”. For CCOCCCNC(=O)c1cn(CC)c2ccc(S(=O)(=O)N3CCc4ccccc4C3)cc2c1=O, the outcome was “inactive”. CC(=O)N1CCc2cc(Br)cc(S(=O)(=O)CCC(=O)NCCc3ccc(Cl)cc3)c21 was tested, and the outcome was “inactive”. COc1ccc(Nc2ncc(C(=O)Nc3cc(C)ccc3OC)c3ccccc23)cc1 was tested, and the outcome was “inactive”. For COc1cc2nc(SCC(=O)Nc3ccccc3F)n3nc(-c4ccccc4)nc3c2cc1OC, the outcome was “inactive”. In the case of CCN(CC)c1ccc(C2C(C(N)=O)=C(C)Nc3nc(SCc4ccccc4)nn32)cc1 (stereo unspecified), the outcome was “inactive”. In the case of CCCCCn1c(=O)[nH]c2cc(C(=O)Nc3ccc(F)cc3)ccc2c1=O, the outcome was “inactive”. With CC[C@]1(C)CC(=O)NC1=O the outcome was “inactive”. In the case of COc1cc(OC)c(NC(=O)c2c3c(nn2C)-c2ccccc2SC3)cc1Cl, the outcome was “inactive”. In the case of COc1ccc(-c2cc(C(F)(F)F)nc(SCC(=O)N(C)Cc3ccccc3)n2)cc1OC, the outcome was “inactive”. For CC1(C)O[C@@H]2C[C@@H]3[C@H]4C[C@@H](F)C5=CC(=O)C=C[C@]5(C)[C@@]4(F)[C@@H](O)C[C@]3(C)[C@]2(C(=O)CO)O1, the outcome was “inactive”. In the case of Cc1ccc(C)c(N2C(=O)N(Cc3c(F)cccc3Cl)c3ccccc3S2(=O)=O)c1, the outcome was “inactive”. In the case of COc1cccc(CNC(=O)C(NS(=O)(=O)c2ccc3nc(C)sc3c2)C(C)C)c1 (stereo unspecified), the outcome was “inactive”. In the case of Cc1cc2c(cc1S(=O)(=O)CCC(=O)Nc1ccc(OC(F)(F)F)cc1)OCC(=O)N2, the outcome was “inactive”. For NC(=O)C(=O)N/N=C/c1ccc([N+](=O)[O-])o1, the outcome was “inactive”. For Cc1ccc(-c2ncc(Cl)cc2-c2ccc(S(C)(=O)=O)cc2)cn1, the outcome was “inactive”. Cc1nnc(C(=O)NC(C)(C)c2nc(C(=O)NCc3ccc(F)cc3)c(O)c(=O)n2C)o1 was tested, and the outcome was “inactive”. For CC[C@]1([C@H]2O[C@@H]([C@@H]3O[C@](O)(CO)[C@@H](C)C[C@H]3C)C[C@H]2C)CC[C@@H]([C@]2(C)CC[C@@]3(C[C@@H](O)[C@@H](C)[C@@H]([C@H](C)[C@H](OC)[C@H](C)C(=O)O)O3)O2)O1, the outcome was “inactive”. In the case of COc1ccc(NC(=O)C2CCCN(S(=O)(=O)c3c(C)[nH]c(=O)[nH]c3=O)C2)c(OC)c1 (stereo unspecified), the outcome was “inactive”. Cc1cccc(C)c1NC(=O)NC1=CCCN1C was tested, and the outcome was “inactive”. In the case of CCCN(C(=O)Cn1cc(S(=O)(=O)N2CCN(c3ccccc3F)CC2)c2ccccc2c1=O)c1cccc(C)c1, the outcome was “inactive”. C[C@@H]1C[C@H]2[C@@H]3C[C@H](F)C4=CC(=O)C=C[C@@]4(C)[C@]3(F)[C@H](O)C[C@]2(C)[C@@]1(O)C(=O)CO was tested, and the outcome was “inactive”. CCCC(=O)O[C@]1(C(=O)COC(=O)CC)CC[C@@H]2[C@@H]3CCC4=CC(=O)CC[C@]4(C)[C@H]3[C@@H](O)C[C@@]21C was tested, and the outcome was “inactive”. CC(=O)CC(c1ccccc1)C1C(=O)Oc2ccccc2C1=O (stereo unspecified) was tested, and the outcome was “inactive”. COc1cc2c(cc1OC)[C@@H](Cc1cc(OC)c(OC)c(OC)c1)[N+](C)(CCCOC(=O)CC/C=C/CCC(=O)OCCC[N+]1(C)CCc3cc(OC)c(OC)cc3[C@H]1Cc1cc(OC)c(OC)c(OC)c1)CC2 (stereo partly specified) was tested, and the outcome was “inactive”. Cc1cc(OCC(=O)NCC2(N(C)C)CCCCC2)cc(C)c1Cl was tested, and the outcome was “inactive”. In the case of CC(=O)c1ccc(NC(=O)C2CCN(S(=O)(=O)c3c(C)noc3/C=C/c3ccc(C)cc3)CC2)cc1, the outcome was “inactive”. With COc1ccc(NC(=O)c2cnc(Nc3ccc(C)c(Cl)c3)c3ccccc23)cc1OC the outcome was “inactive”. O=C(NCc1ccccc1)C1CCN(S(=O)(=O)c2ccc3[nH]c(=O)ccc3c2)CC1 was tested, and the outcome was “inactive”.
